Measured values: PubChem BioAssay AID651640 (Broad Institute, 2012)
“And” between values parts separate entries of the source, which are not always exact repeats. Equal values may be shown once. Screen size: about 350,000 compounds; about 6,000 (1.7%) were called active. Inconclusive results (about 5%) are left out. The sample holds actives, similar compounds and a random draw of the others, so the mix is not that of the screen. Rule as the data show it: active = CPE inhibition above about 20% (passing the limit was not always enough); inconclusive = no clear call, values can overlap the other calls; tested in BHK-21 cells. More than one record can exist for a structure, and the calls need not agree.

assay: protection of cells from dengue 2 killing – plate reader, single concentration, primary screen (AID 651640); settings: DENV2-infected cells, cytopathic effect rescue, at 9.99 µM, stronger effect = higher value;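 also: 0% = median of neutral control wells and 100% = median of positive control wells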

Compound | CPE inhibition
COC(=O)N1Cc2ccnnc2CC1c1ccccc1Br (stereo unspecified) | -2.73% (inactive)
O=C(NS(=O)(=O)c1cccs1)[C@H]1O[C@@H](n2ccc(=O)[nH]c2=O)[C@H](O)[C@@H]1O | 77.5% (active)
Cc1noc(C)c1S(=O)(=O)Nc1ccc2c(c1)C(=O)N([C@@H](C)CO)C[C@H](C)[C@H](CN(C)C(=O)Nc1ccc(C(F)(F)F)cc1)O2 | -2.38% (inactive)
CCCC(=O)Nc1ccc2c(c1)C(=O)N(C)C[C@H](OC)[C@@H](C)CN(C(C)=O)[C@H](C)CO2 | 68% (active)
O=C(NCc1ccccc1)[C@H]1CCCN1C(=O)[C@H]1CCCN1C(=O)c1cc(F)cc(F)c1 | -4.56% (inactive)
CCc1cnc(N2[C@H](C#N)[C@H](c3ccccc3-c3ccccc3C)[C@H]2CO)s1 | 6.09% (inactive)
COc1ccc2c3c(n(C)c2c1)[C@H](CO)N(CC1CCCCC1)CC31CCN(Cc2nccs2)CC1 | 22.7% (active)
CC(C)CC#Cc1ccc([C@H]2[C@H]3CN(C(=O)c4cnccn4)CC(=O)N3[C@H]2CO)cc1 | 6.05% (inactive)
COc1ccc(S(=O)(=O)N2C[C@@H](O)COC[C@H]3O[C@@H](CC(=O)NCCN4CCCCC4)CC[C@@H]32)cc1 | 2.39% (inactive)
CNC[C@H]1Oc2cc(C#CC3CCCC3)ccc2S(=O)(=O)N([C@H](C)CO)C[C@@H]1C | 49.1% (active)
COc1ccc(NC(=O)CSc2nc(N)c(-c3ccccc3)c(=O)[nH]2)cc1 | 15.2% (inactive)
Cc1noc(C)c1NC(=O)N(C)C[C@@H]1Oc2ccc(NC(=O)Nc3cccc4ccccc34)cc2CC(=O)N([C@@H](C)CO)C[C@H]1C | 3.02% (inactive)
CO[C@@H]1CN(C)C(=O)c2ccc(NS(=O)(=O)c3cccc(C)c3)cc2OC[C@@H](C)NC[C@H]1C | 10.6% (inactive)
C[C@H]1CN([C@@H](C)CO)C(=O)c2cc(NS(=O)(=O)c3cccs3)ccc2O[C@@H]1CN(C)C(=O)Nc1ccccc1 | 22.2% (active)
CCOc1ccc(/C=C/C(=O)N(CC)CC(=O)NCc2cccs2)cc1OC | 67.5% (active)
COc1cc2c(cc1OC)CN(CC(=O)Nc1ccc(F)cc1)CC2 | -5.5% (inactive)
CN1CCN(C(=O)c2cc3c(c(-c4cccc(-c5ccc(C(=O)N(C)C)cc5)c4)n2)[C@@H](CCO)N([S@](=O)C(C)(C)C)C3)CC1 | 1.85% (inactive)
C[C@@H]1CN([C@@H](C)CO)C(=O)Cc2cc(NC(=O)Cc3ccccc3)ccc2O[C@@H]1CN(C)C(=O)Nc1ccc2c(c1)OCO2 | -7.53% (inactive)
COC(=O)c1cc2c(c3c4cc(F)ccc4n(S(=O)(=O)c4ccccc4)c13)C(=O)N(Cc1ccccc1OC)C2 | 15.1% (inactive)
OC[C@@H]1[C@H](c2ccc(C3=CCCC3)cc2)[C@H]2CN(Cc3ccncc3)CCCCN12 | 41% (active)
C[C@H](CO)N1C[C@H](C)[C@@H](CN(C)Cc2ccc3c(c2)OCO3)Oc2ccc(NC(=O)Nc3ccc(F)cc3)cc2C1=O | -6.58% (inactive)
COC(=O)[C@]12C[C@H](CC(=O)NCCCCc3ccccc3)C(=O)N(Cc3ccc4c(c3)OCO4)C1=C[C@H](C(C)(C)C)O[C@@H]2C | 1.32% (inactive)
C[C@@H]1CN([C@H](C)CO)C(=O)c2ccccc2-c2ccccc2CO[C@H]1CN(C)C(=O)CCC(F)(F)F | 1.69% (inactive)
CC(C)CNc1cccc2c1S(=O)(=O)N[C@H](C)CO2 | 2.95% (inactive)

Compound | CPE inhibition
O=C(C[C@@H]1C=C[C@@H](NC(=O)Nc2cccc(F)c2)[C@H](CO)O1)NCC1CCCCC1 | 8.16% (inactive)
CO[C@H]1CN(C)C(=O)c2cc(NC(=O)C3CC3)ccc2OC[C@@H](C)NC[C@H]1C | -4.67% (inactive)
CO[C@@H]1CN(C)C(=O)c2cc(NS(=O)(=O)c3cn(C)cn3)ccc2OC[C@@H](C)N(CCC(F)(F)F)C[C@H]1C | -9.32% (inactive)
Cc1noc(C)c1NC(=O)Nc1ccc2c(c1)CC(=O)N([C@H](C)CO)C[C@@H](C)[C@H](CN(C)S(=O)(=O)c1cccs1)O2 | 5.9% (inactive)
COCC#Cc1cnc2c(c1)C(=O)N([C@H](C)CO)C[C@H](C)[C@H](CN(C)C(=O)C1CCOCC1)O2 | 8% (inactive)
C[C@H](CO)N1C[C@H](C)[C@@H](CN(C)Cc2ccc(C(=O)O)cc2)OCCCC[C@H](C)Oc2ccc(NC(=O)c3ccccc3)cc2C1=O | -2.18% (inactive)
Cc1noc(C)c1NC(=O)Nc1ccc2c(c1)C(=O)N([C@@H](C)CO)C[C@H](C)[C@H](CN(C)S(=O)(=O)c1cn(C)cn1)OCCCC[C@@H](C)O2 | -4.2% (inactive)
CC(C)NC(=O)N1[C@H](CO)[C@@H]2c3ccccc3N(C(=O)c3ccccc3F)C[C@@H]21 | 54.6% (active)
C[C@@H]1CN([C@H](C)CO)C(=O)c2cc(C#CCC3CCCC3)cnc2O[C@H]1CN(C)Cc1ccccn1 | 15.8% (inactive)
COc1ccccc1CC1(C)C(=O)Nc2ccc(OC(F)(F)F)cc21 (stereo unspecified) | 0.818% (inactive)
CCCC#Cc1ccc([C@@H]2[C@@H](C#N)N(C(=O)C3CC3)[C@H]2CO)cc1 | -11.5% (inactive)
C[C@H]1CN([C@@H](C)CO)C(=O)c2c(c3ccccc3n2C)-c2ccccc2CO[C@H]1CN(C)Cc1ccc2c(c1)OCO2 | -9.95% (inactive)
C[C@H]1CN([C@@H](C)CO)C(=O)Cc2cc(NC(=O)CCCCCC(=O)Nc3ccccc3N)ccc2O[C@@H]1CN(C)Cc1ccncc1 | -3.1% (inactive)
CCOC(=O)C1=C(C)N(C[C@@H]2CC[C@@H](Cc3ccc(-c4ccccc4)cc3)O2)C(=O)NC1c1ccc([N+](=O)[O-])cc1 (stereo partly specified) | 49.3% (active)
C[C@H](CO)N1C[C@H](C)[C@@H](CN(C)C(=O)Nc2cccc3ccccc23)Oc2c(NS(=O)(=O)c3ccccc3)cccc2C1=O | 74.2% (active)
CC(C)NC(=O)N(C)C[C@H]1Oc2ccc(NS(C)(=O)=O)cc2CC(=O)N([C@@H](C)CO)C[C@H]1C | -8.84% (inactive)
O=C(NC[C@H]1[C@@H](c2ccccc2)[C@H](CO)N1CC1CC1)c1cccnc1 | -7.73% (inactive)
O=C(C[C@H]1C[C@H]2c3cc(NC(=O)Nc4ccccc4)ccc3O[C@H]2[C@H](CO)O1)NC1CCCC1 | 16.7% (inactive)
COc1ccc2c3c(n(C)c2c1)[C@@H](CO)N(C)CC31CN(CC2CC2)C1 | -0.913% (inactive)
CCS(=O)(=O)N1[C@H](CO)[C@@H](c2ccccc2)C12CN(C(=O)C1CCC1)C2 | -6.37% (inactive)
C[C@@H]1CN([C@H](C)CO)C(=O)Cc2cc(NC(=O)C3CC3)ccc2O[C@H]1CN(C)Cc1ccc(Cl)c(Cl)c1 | -2.59% (inactive)
COc1ccc2c3c([nH]c2c1)[C@H](CO)N(C(=O)CN1CCOCC1)CC31CN(C(C)=O)C1 | 4.54% (inactive)
COc1ccc2c3c([nH]c2c1)[C@H](CO)N(C(=O)Nc1ccc(F)cc1)CC31CN(S(=O)(=O)c2cccc(F)c2)C1 | 1.82% (inactive)
C[C@@H]1CN([C@@H](C)CO)C(=O)c2cccc(N(C)C)c2O[C@@H]1CN(C)S(C)(=O)=O | 1.61% (inactive)

Compound | CPE inhibition
CC(=O)Nc1ccc2c(c1)C(=O)N(C)[C@@H]1CC[C@@H](CC(=O)NCC3CCCCC3)O[C@@H]1CO2 | -1.94% (inactive)
CCCC#Cc1ccc([C@H]2[C@@H](CO)N(C(=O)C3CC3)[C@H]2C#N)cc1 | 39.4% (active)
CO[C@@H]1CN(C)C(=O)c2ccc(NC(=O)c3ccc(F)cc3)cc2OC[C@H](C)N(C(=O)c2ccc(F)cc2)C[C@@H]1C | -1.44% (inactive)
C[C@@H]1CN([C@H](C)CO)C(=O)c2cccc(NC(=O)NC3CCCCC3)c2O[C@H]1CN(C)Cc1ccc(C(F)(F)F)cc1 | 0.691% (inactive)
C[C@@H]1CN([C@@H](C)CO)C(=O)c2cc(NC(=O)Nc3ccc4c(c3)OCO4)ccc2O[C@@H](C)CCCCO[C@@H]1CN(C)C(=O)Nc1ccc2c(c1)OCO2 | 0.286% (inactive)
Cn1cnc(S(=O)(=O)N2C[C@H](O)COC[C@@H]3O[C@H](CC(=O)NCc4cccc(F)c4)CC[C@H]32)c1 | -0.815% (inactive)
COc1ccc(NC(=O)N(C)C[C@@H]2OCCCC[C@H](C)Oc3ccc(NC(=O)c4ccccc4)cc3C(=O)N([C@H](C)CO)C[C@H]2C)cc1 | -12.7% (inactive)
CN1C(=O)c2cc(NC(=O)Nc3ccccc3Cl)ccc2OC[C@H]2O[C@H](CC(=O)NCCCN3CCOCC3)CC[C@H]21 | -4.69% (inactive)
CO[C@H]1O[C@H](CO)[C@@H](OC(=O)Nc2ccc(C(F)(F)F)cc2)[C@H](OC(=O)Nc2ccc3c(c2)OCO3)[C@H]1OC(=O)Nc1ccc2c(c1)OCO2 | 3.41% (inactive)
C[C@@H]1CN([C@@H](C)CO)C(=O)c2cccc(NC(=O)NC3CCCCC3)c2O[C@@H]1CN(C)CC1CCCCC1 | 12.9% (inactive)
Cc1ccccc1NC(=O)Cc1nc(COC(=O)CNC(=O)c2ccc(Cl)cc2Cl)cs1 | -7.77% (inactive)
COc1ccc2c3c([nH]c2c1)[C@H](CO)N(Cc1cccc(F)c1)CC31CCN(CC2CC2)CC1 | -32.6% (inactive)
C[C@H](CO)N1C[C@H](C)[C@@H](CN(C)C(=O)CCC(F)(F)F)OCCCC[C@H](C)Oc2ccc(NC(=O)C3CCCCC3)cc2C1=O | -0.808% (inactive)
CCCNC(=O)N1CCC2(CC1)CN(Cc1ccccc1)[C@H](CO)c1[nH]c3cc(OC)ccc3c12 | 8.24% (inactive)
CN1CCN(C(=O)C[C@@H]2CC[C@@H]3[C@@H](COc4ccc(NC(=O)c5ccc(F)c(F)c5)cc4C(=O)N3C)O2)CC1 | -5.7% (inactive)
C[C@@H]1CN([C@H](C)CO)C(=O)c2cc(-c3cccc(C#N)c3)cnc2O[C@H]1CN(C)C(=O)C1CCC1 | 27.5% (active)
COc1ccc(NC(=O)Nc2ccc3c(c2)C(=O)N([C@@H](C)CO)C[C@H](C)[C@@H](CN(C)C(=O)Nc2cccc4ccccc24)OCCCC[C@@H](C)O3)cc1 | -3.89% (inactive)
CO[C@@H]1CN(C)C(=O)c2cc(NC(=O)C3CC3)ccc2OC[C@H](C)N(C(=O)c2ccccc2F)C[C@H]1C | -0.841% (inactive)
C[C@@H]1CN([C@H](C)CO)C(=O)c2cccc(NC(=O)CCCCCC(=O)Nc3ccccc3N)c2O[C@H]1CN(C)Cc1ccc(Oc2ccccc2)cc1 | -13.3% (inactive)
CNC[C@@H]1OCCCC[C@H](C)Oc2ccc(NC(=O)Nc3ccc(OC)cc3)cc2C(=O)N([C@H](C)CO)C[C@@H]1C | 7.49% (inactive)
COc1ccccc1CN1[C@@H]2CNC[C@H]1C2c1ccc(-c2cccc(C#N)c2)cc1 (stereo partly specified) | 9% (inactive) and 53.2% (active)
COc1ccc(S(=O)(=O)N(C)C[C@H]2OCCCC[C@@H](C)Oc3ccc(NC(=O)NC(C)C)cc3C(=O)N([C@H](C)CO)C[C@H]2C)cc1 | -2.15% (inactive)
C[C@@H]1CCCCO[C@@H](CN(C)Cc2ccc(C(=O)O)cc2)[C@@H](C)CN([C@@H](C)CO)C(=O)c2cc(NC(=O)Nc3ccc(C(F)(F)F)cc3)ccc2O1 | 21.1% (active)
